Composite z-score and z-score data for 15 compounds are collected here from PubChem BioAssay.

A short description of experiment [1]: small molecules captured by biotinylated probe aFSTL3 – biochemical, small-molecule microarray, fluorescence 635/667, stem cell growth factor project, primary screen (AID 1064).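 Note: measures binding of the biotinylated anti-FSTL3 antibody to printed compounds.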 Conditions: higher = more signal.
The nature of experiment [2]: binders from COS7 lysate, DM2A8 probe, primary screen, torsin A project, cell lysate, small-molecule microarray, fluorescence 635/667 (AID 1065). Conditions: higher = more signal, COS7 lysate expressing mutant human TOR1A.
Experiment [3] can be described thus: small molecules captured by biotinylated probe aFGF2 – biochemical, small-molecule microarray, fluorescence 635/667, stem cell growth factor project, primary screen (AID 1067).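 Note: measures binding of biotinylated aFGF2 protein to printed compounds on slides; z-score merges feature fluorescence and signal-to-noise across triplicate slides.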 The following applies: higher = more signal.
The nature of experiment [4]: small molecules captured by biotinylated probe aFGF10 – biochemical, small-molecule microarray, fluorescence 635/667, stem cell growth factor project, primary screen (AID 1071).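 Note: score merges 667 nm spot intensity and signal to noise from triplicate slides.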 The following applies: higher = more signal.
For experiment [5], the target named is Neurogenic locus notch homolog protein 2 (Homo sapiens) (UniProt Q04721). As to the kind of experiment: small molecules binding Notch2 protein – biochemical, small-molecule microarray, 635 nm fluorescence, stem cell growth factors, primary screen (AID 1073). Conditions: higher = more signal.
The target of experiment [6] is Pro-neuregulin-1, membrane-bound isoform (Homo sapiens) (UniProt Q02297). As to the kind of experiment: small molecules binding neuregulin-1 protein – biochemical, small-molecule microarray, fluorescence 635/667, psychiatric disease protein project, primary screen (AID 1075).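 Note: score combines 667 nm spot fluorescence with signal to noise.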 Conditions: NRG1 binding, 635 nm fluorescence, higher = more signal.
Experiment [7] relates to Neuregulin-1 EGF-like domain. As to the kind of experiment: small molecules binding NRG1 EGF domain – biochemical, small-molecule microarray, 635 nm fluorescence, primary screen (AID 1081).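 Note: binding of the protein to compounds printed on small-molecule microarray slides.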 Conditions: higher = more signal.
Experiment [8] is described as follows: FRG1 expression reporter modulators in myotubes – cell-based, C2C12 myotubes, firefly/Renilla luciferase, luminescence, FRG1 inhibition for FSHD, primary screen (AID 1084). The following applies: FRG1 promoter luciferase, higher = more signal, called active from +8 up or from −8 down.
Experiment [9] can be described thus: small molecules captured by biotinylated probe aFST – biochemical, small-molecule microarray, fluorescence 635/667, stem cell growth factor project, primary screen (AID 1086).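 Note: score merges 667 nm fluorescence with signal-to-noise of each printed compound spot.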 The following applies: higher = more signal.
The nature of experiment [10]: binders of probe aHhip on microarray, primary screen, stem cell growth factor project, biochemical, small-molecule microarray, fluorescence 635/667 (AID 1087).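 Note: score merges spot fluorescence at 667nm with spot signal to noise ratio.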 Conditions: higher = more signal.

SMILES strings stand for the structures. Activity calls are given as the source filed them.

Pro-neuregulin-1, membrane-bound isoform (Homo sapiens), sequence (Q02297 whole entry, looked up, the tested form may be a part, canonical isoform): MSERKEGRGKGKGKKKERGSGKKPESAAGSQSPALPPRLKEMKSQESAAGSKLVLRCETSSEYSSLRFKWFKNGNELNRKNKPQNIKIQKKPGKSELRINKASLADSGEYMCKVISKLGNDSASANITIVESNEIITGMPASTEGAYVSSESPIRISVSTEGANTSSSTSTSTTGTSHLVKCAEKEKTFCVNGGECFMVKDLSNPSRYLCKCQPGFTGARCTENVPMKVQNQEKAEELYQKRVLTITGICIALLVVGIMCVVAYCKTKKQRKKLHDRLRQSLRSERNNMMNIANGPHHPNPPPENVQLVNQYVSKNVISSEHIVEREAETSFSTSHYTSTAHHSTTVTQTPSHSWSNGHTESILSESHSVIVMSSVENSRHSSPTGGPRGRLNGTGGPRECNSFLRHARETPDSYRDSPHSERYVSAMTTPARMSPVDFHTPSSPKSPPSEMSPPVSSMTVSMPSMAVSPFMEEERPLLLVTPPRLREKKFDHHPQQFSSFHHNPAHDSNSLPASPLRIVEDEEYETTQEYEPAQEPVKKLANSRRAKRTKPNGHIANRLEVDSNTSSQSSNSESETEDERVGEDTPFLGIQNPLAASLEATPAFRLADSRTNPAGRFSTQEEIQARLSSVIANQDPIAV
Neurogenic locus notch homolog protein 2 (Homo sapiens), sequence (Q04721 whole entry, looked up, canonical isoform): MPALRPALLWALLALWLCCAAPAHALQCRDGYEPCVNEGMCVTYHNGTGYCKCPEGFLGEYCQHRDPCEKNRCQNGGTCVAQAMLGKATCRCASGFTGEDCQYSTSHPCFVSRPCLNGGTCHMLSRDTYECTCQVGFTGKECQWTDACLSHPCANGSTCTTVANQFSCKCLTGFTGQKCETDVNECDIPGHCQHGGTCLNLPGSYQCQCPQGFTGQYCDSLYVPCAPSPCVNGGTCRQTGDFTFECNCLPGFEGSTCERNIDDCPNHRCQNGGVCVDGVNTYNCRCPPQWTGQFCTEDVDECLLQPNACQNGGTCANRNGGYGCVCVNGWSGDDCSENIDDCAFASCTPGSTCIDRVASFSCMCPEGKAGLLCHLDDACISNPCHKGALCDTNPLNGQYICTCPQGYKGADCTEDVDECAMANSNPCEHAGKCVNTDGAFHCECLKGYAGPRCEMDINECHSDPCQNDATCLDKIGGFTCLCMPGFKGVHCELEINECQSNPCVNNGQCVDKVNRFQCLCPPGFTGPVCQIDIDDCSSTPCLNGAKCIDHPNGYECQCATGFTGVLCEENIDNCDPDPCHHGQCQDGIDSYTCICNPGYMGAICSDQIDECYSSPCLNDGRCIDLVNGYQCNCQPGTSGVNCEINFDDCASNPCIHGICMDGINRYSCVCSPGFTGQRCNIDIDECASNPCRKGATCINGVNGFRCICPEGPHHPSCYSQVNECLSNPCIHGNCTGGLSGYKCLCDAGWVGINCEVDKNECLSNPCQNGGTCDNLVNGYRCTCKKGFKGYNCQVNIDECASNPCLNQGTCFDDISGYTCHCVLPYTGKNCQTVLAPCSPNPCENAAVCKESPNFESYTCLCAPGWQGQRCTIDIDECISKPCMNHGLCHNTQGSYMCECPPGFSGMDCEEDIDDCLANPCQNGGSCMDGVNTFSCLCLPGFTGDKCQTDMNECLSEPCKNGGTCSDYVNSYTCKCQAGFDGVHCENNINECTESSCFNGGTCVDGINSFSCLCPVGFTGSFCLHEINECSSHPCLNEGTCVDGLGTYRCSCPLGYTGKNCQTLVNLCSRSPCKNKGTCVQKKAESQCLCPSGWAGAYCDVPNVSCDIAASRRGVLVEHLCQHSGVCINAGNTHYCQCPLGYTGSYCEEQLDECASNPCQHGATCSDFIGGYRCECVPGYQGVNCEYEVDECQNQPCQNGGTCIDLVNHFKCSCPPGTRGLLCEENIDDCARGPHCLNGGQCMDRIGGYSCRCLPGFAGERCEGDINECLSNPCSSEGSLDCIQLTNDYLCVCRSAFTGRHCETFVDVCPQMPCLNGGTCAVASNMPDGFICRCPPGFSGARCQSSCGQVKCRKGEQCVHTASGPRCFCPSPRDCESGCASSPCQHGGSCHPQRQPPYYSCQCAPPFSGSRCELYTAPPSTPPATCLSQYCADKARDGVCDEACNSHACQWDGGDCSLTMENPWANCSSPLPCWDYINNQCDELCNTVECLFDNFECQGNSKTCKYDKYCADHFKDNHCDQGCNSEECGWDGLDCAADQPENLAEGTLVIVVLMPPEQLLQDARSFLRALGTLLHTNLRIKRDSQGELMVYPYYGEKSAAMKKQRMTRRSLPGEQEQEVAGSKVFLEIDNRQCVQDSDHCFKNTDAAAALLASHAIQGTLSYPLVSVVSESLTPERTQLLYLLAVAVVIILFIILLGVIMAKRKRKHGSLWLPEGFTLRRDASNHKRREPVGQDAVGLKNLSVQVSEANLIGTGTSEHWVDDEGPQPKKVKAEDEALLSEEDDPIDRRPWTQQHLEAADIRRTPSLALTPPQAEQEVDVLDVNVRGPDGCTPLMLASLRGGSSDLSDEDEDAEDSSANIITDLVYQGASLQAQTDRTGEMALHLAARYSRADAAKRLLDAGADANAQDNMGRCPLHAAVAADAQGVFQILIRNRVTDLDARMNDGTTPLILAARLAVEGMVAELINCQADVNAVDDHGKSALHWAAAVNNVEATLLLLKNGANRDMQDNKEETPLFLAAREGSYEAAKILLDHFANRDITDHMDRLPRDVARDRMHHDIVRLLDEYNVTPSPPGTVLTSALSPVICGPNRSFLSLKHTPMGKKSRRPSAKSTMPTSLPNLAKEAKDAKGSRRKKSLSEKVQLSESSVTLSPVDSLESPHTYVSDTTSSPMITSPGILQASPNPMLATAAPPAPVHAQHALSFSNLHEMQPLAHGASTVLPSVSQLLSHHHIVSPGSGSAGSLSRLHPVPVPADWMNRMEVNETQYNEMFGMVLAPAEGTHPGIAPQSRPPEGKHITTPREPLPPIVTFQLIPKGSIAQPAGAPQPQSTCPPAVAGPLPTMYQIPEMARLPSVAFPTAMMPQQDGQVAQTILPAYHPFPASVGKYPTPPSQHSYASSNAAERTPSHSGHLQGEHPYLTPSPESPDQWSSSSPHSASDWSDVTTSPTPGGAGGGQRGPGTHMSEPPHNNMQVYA

For `COc1ccc([Si](C)(C)[C@@H]2[C@@H](CC(=O)N(CCO)Cc3ccccc3)O[C@]3(C(=O)N(Cc4ccc(N5CCOC5=O)cc4)c4ccccc43)[C@H]2C)cc1`, the composite z-score was 0.149 in experiment [1]; 0.181 in experiment [2]; -0.093 in experiment [3]; 0.222 in [4]; 0.294 in experiment [5]; 0.567 in experiment [6]. Further, the composite z-score worked out at 1.1 in experiment [7], 0.389 in experiment [9] and 0.113 in experiment [10]. Besides, in experiment [8], the z-score is -0.153 (inactive).
For the compound `CC(C)(C)OC(=O)CC[C@@]1(C(=O)N2CCCCC2)N=C(c2ccc(OCCCO)cc2)O[C@@H]1c1ccccc1N=[N+]=[N-]`, the composite z-score in experiment [1] is 0.358; in experiment [2] it was 0.805; in experiment [3], 0.147; in experiment [4] it was 1.03; in experiment [5] it was 1.66; in experiment [6], 1.89. Besides, the results for the composite z-score in experiment [7], in experiment [9] and in experiment [10] were 1.41, 1.34 and -0.0237, respectively. In experiment [8], the z-score was -1.88 (inactive).
Regarding `CCOC(=O)C[C@H]1[C@H](OC(=O)c2ccccc2-c2ccccc2)[C@@H](NC(=O)c2ccccc2)c2cc(OCCCO)ccc2N1C(=O)Cc1ccc(OC)cc1`, the composite z-score in [1] is -0.205; in experiment [2], -0.0688; in experiment [3] it was -0.0569; in [4], 0.149; in experiment [5] it was 0.585; in experiment [6], -0.323. The composite z-score in experiment [7] was -0.191; in [9], -0.0579; in [10], -0.204. Moreover, the z-score in [8] is 0.57 (inactive).
With `COc1cccc(C)c1NC(=O)O[C@H]1[C@H](OC(=O)Nc2ccccc2)[C@H](OC(=O)Nc2ccccc2)[C@@H](OC)O[C@@H]1CO`, the composite z-score in [1] is -0.306; in [2] it was 0.559; in [3], -0.0216; in experiment [4], 0.401; in experiment [5], 1.16; in [6] it was 1.64. Moreover, the composite z-score in experiment [7] is 1.22; in [9], 0.319; in [10], -0.0994. Besides, the z-score in [8] is 1.59 (inactive).
As for `C=CCNC(=O)[C@@H]1[C@H]2C(=O)O[C@H](c3ccccc3)[C@H](c3ccccc3)N2[C@H](c2ccc(O)cc2)[C@@]12C(=O)Nc1ccc(C#CCCO)cc12`, the composite z-score was 0.0065 in experiment [1]; -0.395 in experiment [2]; -0.13 in [3]; 0.508 in experiment [4]; -1.34 in experiment [5]; 1.37 in experiment [6]. Besides, the results for the composite z-score in experiment [7], in experiment [9] and in experiment [10] were -0.353, -1.05 and -0.251, respectively. Also, the z-score in experiment [8] is -0.0378 (inactive).
In the case of `Cc1ccc(C(C)CC(O)C2C=CC3C(=O)N(Cc4ccccc4)C(=O)C3N2n2cnnc2)o1` (stereo not given), the composite z-score was determined as 1.67 in [1]; 0.46 in experiment [2]; 0.522 in experiment [3]; 0.703 in experiment [4]; 1.29 in experiment [5]; 0.907 in experiment [6]. In addition, the composite z-score in experiment [7] was 1.44; in experiment [9] it was 2.16; in experiment [10], 0.488. Further, the z-score in experiment [8] was 0.386 (inactive).
Consider `O=C1C[C@@](C(=O)O)(c2ccc([N+](=O)[O-])cc2)[C@@H](c2ccc(CO)cc2)N1CC12CC3CC(CC(C3)C1)C2`, for which the composite z-score is 0.524 in [1]; 0.603 in experiment [2]; -0.009 in [3]; 0.527 in experiment [4]; 1.13 in experiment [5]; 1.38 in experiment [6]. Further, the composite z-score is 1.12 in experiment [7], 0.49 in experiment [9] and -0.196 in experiment [10]. Also, the z-score in experiment [8] is -2.54 (inactive).
With `CC(C)=CCCC(C)=CC(O)C1C=CC2C(=O)N(c3ccccc3)C(=O)C2N1Nc1ccc([N+](=O)[O-])cc1` (stereo not given), the composite z-score is -0.265 in experiment [1]; 0.148 in [2]; 0.0159 in experiment [3]; 0.344 in experiment [4]; 1.59 in experiment [5]; 1.64 in experiment [6]. The composite z-score was 1.28 in experiment [7], 0.852 in experiment [9] and -0.0237 in experiment [10]. In [8], the z-score was -1.01 (inactive).
Take `COc1ccc([Si](C)(C)[C@@H]2[C@@H](CC(=O)N3Cc4ccccc4C[C@H]3CO)O[C@]3(C(=O)N(Cc4cccc(N5CCCCC5=O)c4)c4ccccc43)[C@H]2C)cc1`: the composite z-score in experiment [1] was -0.429; in [2] it was 0.569; in experiment [3] it was 0.0207; in experiment [4], 0.494; in [5], 0.523; in [6], 0.69. Besides, the composite z-score in experiment [7] is 0.899; in [9] it was 0.272; in experiment [10] it was -0.0994. The z-score in experiment [8] is -2.18 (inactive).
Turning to `COc1ccc(C#Cc2ccc3c(c2)[C@]2(C(=O)N3)[C@H](c3ccc(OCCO)cc3)N3[C@H](c4ccccc4)[C@H](c4ccccc4)OC(=O)[C@H]3[C@@H]2C(=O)N2CCN(c3ncccn3)CC2)cc1`, the composite z-score was -0.176 in experiment [1]; 0.07 in [2]; -0.093 in [3]; 0.344 in [4]; 1.2 in [5]; -0.132 in experiment [6]. The composite z-score was 0.135 in experiment [7], -0.0006 in experiment [9] and -0.318 in experiment [10]. In experiment [8], the z-score is 0.781 (inactive).
As to `COc1ccc([Si](C)(C)[C@H]2[C@H](CCn3cc(CCO)nn3)O[C@@]3(C(=O)N(Cc4cccc(N5C(=O)c6cccc7cccc5c67)c4)c4ccccc43)[C@@H]2C)cc1`, the composite z-score in experiment [1] was -0.201; in experiment [2], 0.603; in experiment [3], -0.105; in [4], 0.906; in experiment [5], 0.45; in [6] it was 0.772. Moreover, the composite z-score in experiment [7] amounted to 0.862; in experiment [9], 0.395; in experiment [10] it was 1.55. Also, in [8], the z-score is -3.54 (inactive).
Take `COCCCNC(=O)[C@@H]1c2ccccc2C(=O)N(Cc2cc(F)cc(C(F)(F)F)c2)[C@H]1c1ccc(CO)cc1`: the composite z-score was 0.211 in [1]; -0.303 in experiment [2]; -0.233 in experiment [3]; -0.535 in experiment [4]; -0.984 in experiment [5]; -0.676 in experiment [6]. The values for the composite z-score in [7], in [9] and in [10] were 0.716, -0.395 and -0.134, respectively. Also, in [8], the z-score is 0.154 (inactive).
Consider `O=C(C=C(CC(O)c1cccc(Cl)c1)OCCF)OCCF` (stereo not given), for which the composite z-score was 0.876 in experiment [1]; -0.824 in [2]; -0.154 in [3]; -0.694 in experiment [4]; -1.02 in [5]; -0.0066 in [6]. Also, the composite z-score is -0.19 in experiment [7], 0.0462 in [9] and 0.0596 in [10]. Also, the z-score in experiment [8] is -4.54 (inactive).
On to `O=C(N1CCOCC1)[C@@]1(CCS(=O)(=O)c2ccccc2)COC(c2ccc(OCCCO)cc2)=N1`, for which the composite z-score is 0.229 in experiment [1]; 0.281 in [2]; -0.0348 in experiment [3]; 0.797 in experiment [4]; -0.194 in experiment [5]; 0.929 in experiment [6]. Also, the composite z-score turned out to be 0.942 in experiment [7], 0.54 in experiment [9] and 0.041 in [10]. Also, the z-score in experiment [8] is -1.85 (inactive).
Consider `Cc1ccc(S[C@]2(C(=O)NCC(C)C)CC(=O)N(C3CCCCC3)[C@@H]2c2ccc(CO)cc2I)cc1`, for which the composite z-score was -0.25 in experiment [1]; 0.0044 in experiment [2]; 0.062 in experiment [3]; 0.384 in [4]; 0.939 in experiment [5]; 1.42 in experiment [6]. The composite z-score in [7] was 1.03; in experiment [9] it was 0.0997; in experiment [10], -0.166. Also, the z-score in experiment [8] was -2.29 (inactive).
